Test results: PubChem BioAssay (NCATS)
Records with an inconclusive call do not appear. Active and inactive are the calls of the source. Calls come from the whole dose curve; as a rule, active = well fitted inhibition curve with a large enough effect; inconclusive = small, poorly fitted or top-dose-only effect; inactive = flat fitted curve, though single readings scatter.

Legend:
Experiment in all cases: qHTS profiling for inhibitors of Plasmodium falciparum proliferation (AID 504749); note: nearly all actives have a fitted effect of over 60% in size
Conditions in all cases: P. falciparum in erythrocytes, SYBR Green DNA, 72 h; series mostly up to 28.7 µM
N140 = tested on: N140
In short: (§1)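 Infected RBCs, 0.3% parasitemia/2.5% Hct final; cpd 72 h, 37 C, 5% CO2; lysis buffer with saponin/triton/SYBR Green I, o/n RT dark; FI 485/535; norm. to artemisinin (0.29 uM) and DMSO.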

P93_24 = tested on: P93_24
In short: as §1

P94_40 = tested on: P94_40
In short: as §1

PAD = tested on: PAD
In short: as §1

PC15 = tested on: PC15
In short: as §1

PC26 = tested on: PC26
In short: as §1

PC49 = tested on: PC49
In short: as §1

SC27B = tested on: SC27B
In short: as §1

TAB109 = tested on: TAB109
In short: as §1

TAB113 = tested on: TAB113
In short: as §1

Measured: Potency
Potency is the fitted concentration of half-maximal effect.

N#Cc1ccc(C(c2ccc(C#N)cc2)n2cncn2)cc1
inactive: all assays above

Cc1ccc(N(CC2=NCCN2)c2cccc(O)c2)cc1
inactive: all assays above

N=c1nc(N2CCCCC2)cc(N)n1O
inactive: all assays above

Cc1[nH]c(=O)c(C#N)cc1-c1ccc2nccn2c1
inactive: all assays above

CC(C[N+](C)(C)C)OC(N)=O (stereo not given)
inactive: all assays above

NC[C@H](O)c1ccc(O)c(O)c1
inactive: all assays above

OC(CN1CCC(Cc2ccc(F)cc2)CC1)c1ccc(Cl)cc1 (stereo not given)
active: N140 0.794 µM | P93_24 1.58 µM | P94_40 1.58 µM | PAD 0.631 µM | PC15 2 µM | PC26 1.51 µM | PC49 1.58 µM | SC27B 1.58 µM | TAB109 1.78 µM | TAB113 1.41 µM

Oc1ccc(C2CNCCc3c2cc(O)c(O)c3Cl)cc1 (stereo not given)
inactive: all assays above

Nc1nc2c(ncn2COCCO)c(=O)[nH]1
inactive: all assays above

NC(=O)c1cnccn1
inactive: all assays above

Nc1ccc(S(=O)(=O)Nc2ccnn2-c2ccccc2)cc1
inactive: all assays above

CCCc1nn(C)c2c(=O)[nH]c(-c3cc(S(=O)(=O)N4CCN(C)CC4)ccc3OCC)nc12
inactive: all assays above

O=c1[nH]cnc2[nH]ncc12
inactive: all assays above

O=NN(CCCl)C(=O)NCCCl
inactive: all assays above

Cc1[nH]c(=O)c(C#N)cc1-c1ccncc1
inactive: all assays above

NS(=O)(=O)c1cc2c(cc1Cl)NC=NS2(=O)=O
inactive: all assays above

Cc1cn[nH]c1
inactive: all assays above

CCc1ccc(CCOc2ccc(CC3SC(=O)NC3=O)cc2)nc1 (stereo not given)
inactive: all assays above

CCCCNc1cc(C(=O)O)cc(S(N)(=O)=O)c1Oc1ccccc1
inactive: all assays above

Clc1cccc(Cl)c1NC1=NCCN1
inactive: all assays above

NCCCC(N)(C(=O)O)C(F)F (stereo not given)
inactive: all assays above

O=c1n(CCCN2CCN(c3cccc(Cl)c3)CC2)nc2ccccn12
inactive: all assays above

O=C1CCC(N2C(=O)c3ccccc3C2=O)C(=O)N1 (stereo not given)
inactive: all assays above

Cc1c(C)c2c(c(C)c1O)CCC(C)(COc1ccc(CC3SC(=O)NC3=O)cc1)O2 (stereo not given)
active: P94_40 10 µM | SC27B 10 µM | TAB113 11.2 µM
inactive: PC15 | PC49 | TAB109

O=C1CCc2cc(OCCCCc3nnnn3C3CCCCC3)ccc2N1
inactive: TAB109

CCOC(=O)N1CCC(=C2c3ccc(Cl)cc3CCc3cccnc32)CC1
inactive: TAB109
active: N140 3.98 µM | P94_40 11.2 µM | PAD 3.16 µM | PC15 11.2 µM | PC26 12 µM | PC49 4.47 µM | SC27B 6.31 µM

CC(=O)Oc1ccccc1C(=O)O
not listed: PC26
inactive: all other assays above

N[C@@H]1CONC1=O
not listed: TAB109
inactive: all other assays above

CC(C)C[C@H](NC(=O)[C@@H](O)[C@H](N)Cc1ccccc1)C(=O)O
active: N140 7.94 µM | P93_24 5.01 µM | P94_40 7.08 µM | PAD 10 µM | PC26 9.53 µM | SC27B 7.94 µM | TAB109 6.31 µM | TAB113 7.08 µM

COc1ccc2nc(S(=O)Cc3ncc(C)c(OC)c3C)[nH]c2c1 (stereo not given)
not listed: PAD | PC26
inactive: all other assays above

CN1CCN(CCCN2c3ccccc3Sc3ccc(C(F)(F)F)cc32)CC1
active: N140 8.91 µM | P93_24 2.24 µM | P94_40 12.6 µM | PAD 12.6 µM | PC15 10 µM | PC26 13.5 µM | TAB109 11.2 µM
inactive: TAB113

Clc1ccc(Nc2nnc(Cc3ccncc3)c3ccccc23)cc1
inactive: PC15 | PC26 | PC49 | SC27B | TAB109 | TAB113

CNC[C@H](O)c1cccc(O)c1
not listed: PAD
inactive: all other assays above

NC(N)=NC(=O)c1nc(Cl)c(N)nc1N
active: N140 8.91 µM | P93_24 7.08 µM | P94_40 12.6 µM | PAD 8.91 µM | PC15 7.08 µM | TAB109 10 µM

C1COC(NC(C2CC2)C2CC2)=N1
inactive: PC15 | PC49 | SC27B | TAB113
active: PAD 11.2 µM

CCOC(=O)C1=C[C@@]2(CC)CCCN3CCc4c(n1c1ccccc41)[C@H]32
active: PC26 15.1 µM

Cc1ccccc1C(OCCN(C)C)c1ccccc1 (stereo not given)
inactive: PAD | PC49
active: N140 12.6 µM

NCCc1ccc(O)c(O)c1
not listed: N140
inactive: all other assays above

NNCCc1ccccc1
not listed: P94_40
inactive: all other assays above

CC(C)NCC(O)COc1ccc(COCCOC(C)C)cc1 (stereo not given)
not listed: TAB109
inactive: all other assays above

Cc1oncc1C(=O)Nc1ccc(C(F)(F)F)cc1
not listed: P93_24
inactive: all other assays above

CCOC(=O)C1=C[C@]2(CC)CCCN3CCc4c(n1c1ccccc41)[C@@H]32
active: N140 12.6 µM | P93_24 12.6 µM | PC26 15.1 µM | SC27B 12.6 µM | TAB109 10 µM

C#Cc1cccc(Nc2ncnc3cc(OCCOC)c(OCCOC)cc23)c1
inactive: PC49
active: P94_40 12.6 µM | PAD 11.2 µM

Cn1cnc([N+](=O)[O-])c1Sc1ncnc2nc[nH]c12
inactive: PAD | PC49 | SC27B | TAB109 | TAB113

CC(c1cc2ccccc2s1)N(O)C(N)=O (stereo not given)
not listed: PC26
inactive: all other assays above

CCCc1nc2c(C)cc(-c3nc4ccccc4n3C)cc2n1Cc1ccc(-c2ccccc2C(=O)O)cc1
active: N140 1.41 µM | P94_40 1.78 µM | PAD 1 µM | PC15 2.51 µM | PC49 2.51 µM | SC27B 1.58 µM | TAB113 2.24 µM

Nc1nc2ccc(OC(F)(F)F)cc2s1
not listed: P94_40 | SC27B
inactive: all other assays above
